The full list was thinned out, with hits kept by preference.
TDP-43 tox inh – qHTS of TDP-43 Inhibitors: NCGC Sytravon Library Screen. yeast TDP-43 toxicity rescue, BacTiter-Glo growth, 24 h. 45,000 tested, 0.45% active. Potency, µM (top dose mostly 46.1 µM), most hits filed as activators. AID 1347073, 2019; active means well fitted activation curve with a large enough effect; further: 0% is about no effect; nearly all actives have a fitted effect of over 55% in size
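TDP-43-expressing yeast, pregrown in raffinose, seeded at OD600 0.02 in galactose medium with compound for 24 hr at 30 deg C. Growth read by BacTiter-Glo luminescence, so rescue of toxicity appears as activation.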
Starred values were filed as active, the others as inactive; i = inactive. Potency means the concentration at half of the fitted maximal effect.

SMILES	TDP-43 tox inh
O=C(Nc1cccc(S(=O)(=O)NC2=NCCC2)c1)c1ccc(C(F)(F)F)cc1	i
CC(C)(C)SCCNC(=O)/C=C/c1cccc([N+](=O)[O-])c1	i
Cc1cccc(C)c1NC(=O)/C(C#N)=C/c1ccsc1	20µM*
CCCn1c(=O)c(C(=O)NNS(=O)(=O)c2ccc(NC(=O)OC)cc2)c(O)c2ccccc21	i
COCCCNC(=O)CCCn1c(=O)c2ccccc2n(Cc2cccc([N+](=O)[O-])c2)c1=O	i
O=C(N/N=C/c1ccccc1O)NC12CC3CC(CC(C3)C1)C2	i
Cc1ccc(C)c(CN2C(=O)c3ccccc3S(=O)(=O)c3ccc(C(=O)N4CCN(c5ccccn5)CC4)cc32)c1	i
CCN(CC)C(=O)c1ccc(COc2ccccc2Cl)o1	i
CC(=O)N1c2ccc3ccccc3c2C(C)CC12CCCCC2 (configuration not stated)	14µM*
CC(=O)CSc1ncnc2scc(-c3ccc(F)cc3)c12	i
CCOc1ccccc1NC(=O)N1CCc2cc(S(=O)(=O)N3CCC(C)CC3)ccc21	i
COC(=O)COc1cccc(NC(=O)c2cccc(C)c2)c1	i
O=C(N/N=C/c1ccc(OC(F)F)cc1)C1=COCCO1	i
CN1C(=O)/C(=C/c2ccc(OCc3ccc(F)cc3)cc2)NC1=S	i
CC(=O)Nc1ccc(-c2ccnc3c2CC(C(=O)Nc2cccc(C(C)=O)c2)O3)cc1 (configuration not stated)	i
O/N=C/c1ccc(OCc2ccccc2)c(Cl)c1	10µM*
CC(C)COC(=O)N1CCCCC1c1cc(C(=O)NCc2ccccc2)no1 (configuration not stated)	i
CCOc1ccc(NC(=O)C2=C(C)C(=O)OC23CCC(C)CC3)cc1 (configuration not stated)	13µM*
CCC(C)N(C(=O)CSc1ccc(NC(C)=O)cc1)C1CCS(=O)(=O)C1 (configuration not stated)	i
CC(=O)Nc1cnc(/C=C\CCCO)cn1	i
CNc1cncc(-c2ccc(OC)c(OC)c2)n1	11µM*
Cc1cc(NC(=O)c2ccc(COc3ccccc3Cl)o2)no1	i
CN(C)C(CNc1ncnc2sccc12)c1ccccc1 (configuration not stated)	i
CCOc1cc(-c2nc3ccccc3s2)ccc1O	22µM*
CC1CCCN(C(=O)COc2ccc(-c3ccccc3)cc2)C1 (configuration not stated)	11µM*
SMILES	TDP-43 tox inh
COc1ccc(-c2onc(C)c2-c2ccc(C(=O)OC(C)C)o2)c(O)c1	16µM*
O=C(/C=C/c1ccc(S(=O)(=O)NCc2ccco2)cc1)N1CCN(c2ccccc2)CC1	i
O=C(COC(=O)CCSc1ccc(Cl)cc1)Nc1ccc(F)cc1	11µM*
Cc1ccccc1-c1cc2nc(NCCOc3ccccc3)n(C)c(=O)c2s1	i
Cc1cc(C(=O)N/N=C/c2sc(N3CCOCC3)nc2-c2ccccc2)c(C)o1	i
Clc1nc2ccccc2nc1-c1ccccc1	i
O=C(NCCNC(=O)c1ccc(Cl)cc1Cl)c1ccco1	i
CC(=O)Nc1nc(-c2ccc([N+](=O)[O-])cc2)cs1	i
CN1CCOC(=O)/C1=N/Nc1cc(Cl)ccc1Cl	i
COc1ccc(/C=C/C(=O)O)cc1Cl	11µM*
CC1(C)CC(=O)C2=C(C1)NC1=C(C(=O)c3ccccc31)C2c1cc([N+](=O)[O-])ccc1O (configuration not stated)	i
CCC1CCCCN1S(=O)(=O)c1ccc(NC(=O)c2nc(S(C)(=O)=O)ncc2Cl)cc1 (configuration not stated)	i
O=C(Nc1cccc(Cl)c1)c1ccc2c(c1)OCCO2	i
CC(C)CC(NC(=O)C1CCC(=O)N1C(=O)OCc1ccccc1)C(=O)NC(Cc1ccccc1)C(N)=O (configuration not stated)	i
COc1ccc(CCNC(=O)COC(=O)Cc2c[nH]c3ccccc23)cc1OC	i
Cc1[nH]c(=O)[nH]c(=O)c1S(=O)(=O)N(CC(C)C)CC(C)C	i
COc1cc(/C=C/C(=O)O)ccc1OCc1ccc([N+](=O)[O-])cc1	i
O=C(O)/C=C/C(=O)NC1CC1	i
Cc1cc([N+](=O)[O-])ccc1NCc1ccccc1[N+](=O)[O-]	i
CC(=O)C1=C(O)C(=O)N(c2ccc(S(=O)(=O)Nc3nccs3)cc2)C1c1ccc(F)cc1 (configuration not stated)	i
CC(=O)Nc1ccc(NC(=O)[C@@H](NC(=O)c2ccccc2F)C(C)C)cc1	i
CCCNC(=O)NC(=O)COC(=O)CNS(=O)(=O)/C=C/c1ccccc1	i
CCc1noc(C)c1C(=O)Nc1sc(C(=O)N(C)C)c(C)c1C#N	i
O=C(CNC(=O)C1COc2ccccc2O1)N/N=C\c1cccc(O)c1 (configuration not stated)	i
O=S(=O)(c1ccccc1C(F)(F)F)N1CCN(c2ncnc3sccc23)CC1	11µM*
